Data taken from PubChem BioAssay (NCATS).
Several values for one entry are separate records, joined by “and”; a condition that tells them apart may be missing. Identical values can stand only once. Results filed as inconclusive are left out. Where a structure was tested more than once in an assay, its records may differ in their call. A number with no mark means an inactive call. Activity calls are given as the source filed them. Unless noted, calls follow the shape of the dose curve; as a rule, active = well fitted curve in the direction sought with a large enough effect; inconclusive = small, poorly fitted or top-dose-only effect, or another doubt; inactive = no such curve, though single readings can be large; an effect the other way counts as inactive or inconclusive.
Potency is read from the fitted curve at half-maximal effect.

The compounds below were run against Cellular tumor antigen p53 (Homo sapiens) (UniProt P04637) (assay: Primary qHTS for small molecule compounds that upregulate eGFP-tagged delta133p53alpha (in N-terminal) cells. (AID 2060322; also: nearly all actives have a fitted effect of over 75% in size;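 as to activation: cells pre-induced with doxycycline then dosed without doxycycline; 0% = DMSO vehicle and 100% = reference activator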)). Conditions: NCI-H358 eGFP-delta133p53alpha fluorescence, 24 h; activation: hits give high values.
Chain of Cellular tumor antigen p53 (Homo sapiens) (P04637 whole entry, looked up): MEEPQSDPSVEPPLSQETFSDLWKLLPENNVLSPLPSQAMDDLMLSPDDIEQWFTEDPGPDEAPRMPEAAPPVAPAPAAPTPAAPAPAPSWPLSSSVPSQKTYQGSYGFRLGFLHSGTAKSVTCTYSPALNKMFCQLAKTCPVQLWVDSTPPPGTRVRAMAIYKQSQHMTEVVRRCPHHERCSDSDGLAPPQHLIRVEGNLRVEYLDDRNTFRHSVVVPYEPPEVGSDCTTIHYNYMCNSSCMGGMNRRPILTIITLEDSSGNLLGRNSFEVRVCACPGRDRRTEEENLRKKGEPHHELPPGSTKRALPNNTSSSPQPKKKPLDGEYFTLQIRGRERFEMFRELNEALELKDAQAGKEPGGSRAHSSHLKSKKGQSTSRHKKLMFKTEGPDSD
Procedure, shortened: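 NCI-H358 cells pre-induced 24 h with 10 ng/ml doxycycline for eGFP-delta133p53alpha, plated dox-free and exposed 24 h at 37C to titrated compounds. Fixed, Hoechst-stained; gated GFP peak intensity by laser scanning cytometry, normalized to DMSO (0%) and 57.5 uM 5-azacytidine (100%).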
`N#C/C(=C/c1ccc(O)c(O)c1)C(N)=S` was tested, and the activation was -33.2%. For `Cc1cc(O)ccc1Cl`, the activation was -17.5%. With `O=C(Cc1ccc(Cl)c(Cl)c1)N1CCCCC1CN1CCCC1` (centres undefined) the activation was -15.5%. With `CC[n+]1c(-c2ccccc2)c2cc(N)ccc2c2ccc(N)cc21` the Potency was 19.5 µM (active). In the case of `COP(=S)(OC)Oc1cc(Cl)c(Cl)cc1Cl`, the activation is reported as -17.5%. In the case of `CN(C)CCc1c[nH]c2ccc(O)cc12`, the activation is reported as 5.08%. `CCN(CC)CCN1C(=O)CN=C(c2ccccc2F)c2cc(Cl)ccc21` gave an activation of 11.9%. With `Cc1[nH]nc2ccc(-c3cncc(OC[C@@H](N)Cc4c[nH]c5ccccc45)c3)cc12` the activation was 8.93% and the Potency was 8.63 µM (active). `ClCCCN1CCN(c2cccc(Cl)c2)CC1` gave an activation of -2.82%. Compound `CCCCCCCCCC(=O)O[C@H]1CC[C@H]2[C@@H]3CCC4=CC(=O)CC[C@@H]4[C@H]3CC[C@]12C` has an activation of 2.82%. In the case of `Oc1ccccc1-c1ccccc1`, the activation is reported as 10%. With `COC(=O)C(Cl)C(=O)OC` the activation was -13.4%. Work on `CCCN(CCC)[C@H]1CCc2c(F)ccc(O)c2C1` yielded an activation of 15.8%. For `CC1=NN=C(c2ccc(N)cc2)c2cc3c(cc2C1)OCO3`, the activation was 6.58% and the Potency was 9.68 µM (active). With `CC(=O)[O][Hg][c]1ccccc1` the Potency was 8.71 µM (active). In the case of `C[C@](O)(CS(=O)(=O)c1ccc(F)cc1)C(=O)Nc1ccc(C#N)c(C(F)(F)F)c1`, the activation is reported as -4.55%. `COc1ccc(CN2CCNCC2)c(OC)c1OC` showed an activation of -13%. `CN1CCN(c2ccc([N+](=O)[O-])c3no[n+]([O-])c23)CC1` was tested, and the Potency was 21.3 µM (active) and the activation was 8.01%. `c1ccc2c(N3CCNCC3)cccc2c1` gave an activation of -14.7%. `CC(Cc1ccccc1)NCc1ccccc1Cl` (centres undefined) showed an activation of 16.4%. Compound `NCc1cccnc1` has an activation of 6.21%. `C[N+](C)(C)CCOC(=O)CBr` gave an activation of -13.1%. For `CCN1CCN(C(=O)Cc2ccc(Nc3ncc(F)c(Nc4ccc(C(=O)Nc5ccccc5Cl)cc4)n3)cc2)CC1`, the activation was 33.8% and the Potency was 4.78 µM (active). For `CC(Cc1ccccc1)N(C)Cc1ccco1` (centres undefined), the activation was -11.7%. Compound `CC(C)=CC1C(C(=O)OCN2C(=O)C3=C(CCCC3)C2=O)C1(C)C` (centres undefined) has an activation of 17.6%. With `COc1ccc2c(c1OC)CN1CCc3cc4c(cc3C1C2)OCO4` (centres undefined) the activation was 26.6% and the Potency was 34.3 µM (active). For `NC(Cc1cc(O)c(O)cc1O)C(=O)O` (centres undefined), the activation was -19.2%. With `Cn1cc(C2=C(c3cn(C4CCN(Cc5ccccn5)CC4)c4ccccc34)C(=O)NC2=O)c2ccccc21` the Potency was 21.7 µM (active) and the activation was 38.7%. `Cc1ncc2n1-c1ccc(Cl)cc1C(c1ccccc1F)=NC2` showed an activation of -27.7%. For `Clc1ccc(COC(Cn2ccnc2)c2ccc(Cl)cc2Cl)cc1` (centres undefined), the activation was 24.3% and 15.7%. `NC(N)=NOCC[C@H](N)C(=O)O` was tested, and the activation was -12%. In the case of `C[C@]12CCC(=O)C=C1CC[C@@H]1[C@H]3CC[C@](C)(O)[C@@]3(C)CC[C@@H]12`, the Potency is reported as 50.9 µM (active). In the case of `O=C1NCN(c2ccccc2)C12CCN(CCCOc1ccc(F)cc1)CC2`, the activation is reported as 0.837%. `CN(C)[C@@H]1C(=O)C(C(N)=O)=C(O)[C@@]2(O)C(=O)C3=C(O)c4c(O)cccc4[C@@](C)(O)[C@H]3C[C@@H]12` was tested, and the activation was -14.3% and the Potency was 21.9 µM (active). `C#CC(O)(C=CCl)CC` (centres undefined) was tested, and the activation was 19.8%. `CC[C@@H](CO)NC(=O)[C@@H]1C=C2c3cccc4c3c(cn4C)C[C@H]2N(C)C1` was tested, and the activation was -3.95% and -69.3%. With `O=c1[nH]c2ccccc2n1C1CCN(CCCC(c2ccc(F)cc2)c2ccc(F)cc2)CC1` the activation was -35.4% and the Potency was 26.9 µM (active). In the case of `Nc1cc2c(ncn2CCOCP(=O)(O)O)c(=O)[nH]1`, the activation is reported as -41.7%. `Cn1cnc(CCN)c1` showed an activation of -2.51%.

Each compound was assayed against Cellular tumor antigen p53 (Homo sapiens) (UniProt P04637) (assay: Primary qHTS for small molecule compounds that upregulate eGFP-tagged delta133p53alpha (in C-terminal) cells. (AID 2060324;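 as to GFP increase (activation): 0% = DMSO wells and 100% = 57.5 µM 5-azacytidine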)). Conditions: NCI-H358 delta133p53alpha-eGFP (C-terminal tag), GFP fluorescence imaging, 24 h; series mostly up to 57.5 µM; GFP increase (activation): at the top concentration.
Procedure, shortened: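 Concentration-response screen: compounds titrated onto pre-induced NCI-H358 D133p53a-eGFP cells, incubated one day, fixed with 3.5% PFA. Per-cell GFP peak intensity was gated, then normalized against intraplate controls.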
In the case of `N#C/C(=C/c1ccc(O)c(O)c1)C(N)=S`, the “GFP increase (activation)” value is reported as 7.81%. `O=C(Cc1ccc(Cl)c(Cl)c1)N1CCCCC1CN1CCCC1` (centres undefined) was tested, and the “GFP increase (activation)” value was 5.31%. `CCCN(CCC)[C@H]1CCc2c(F)ccc(O)c2C1` was tested, and the “GFP increase (activation)” value was -0.549%. In the case of `CC1=NN=C(c2ccc(N)cc2)c2cc3c(cc2C1)OCO3`, the Potency is reported as 21.3 µM (active). `c1ccc2c(N3CCNCC3)cccc2c1` was tested, and the “GFP increase (activation)” value was 10.3%. `C[N+](C)(C)CCOC(=O)CBr` was tested, and the “GFP increase (activation)” value was 8.73%. With `NC(Cc1cc(O)c(O)cc1O)C(=O)O` (centres undefined) the “GFP increase (activation)” value was -7.68%. `NC(N)=NOCC[C@H](N)C(=O)O` was tested, and the “GFP increase (activation)” value was -10.6%. For `CC[C@@H](CO)NC(=O)[C@@H]1C=C2c3cccc4c3c(cn4C)C[C@H]2N(C)C1`, the “GFP increase (activation)” value was 15.4%. With `Nc1cc2c(ncn2CCOCP(=O)(O)O)c(=O)[nH]1` the “GFP increase (activation)” value was 0.644%. `Cn1cnc(CCN)c1` was tested, and the “GFP increase (activation)” value was -2.69%.

These compounds were tested against Aldehyde dehydrogenase, mitochondrial (Homo sapiens) (UniProt P05091) (assay: qHTS for Inhibitors of the Aldehyde Dehydrogenase Family (ALDH2) Validation screens (AID 2061302; active = well fitted inhibition curve with a large enough effect; title and protocol of this record describe different tests;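 as to activity change, negative = inhibition: plate controls were DMSO vehicle for no effect and maximal DPI positive control response for full effect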)). Conditions: ALDH inhibition qHTS; series mostly up to 42.6 µM; activity change, negative = inhibition: at the top concentration.
With `CCCN(CCC)[C@H]1CCc2c(F)ccc(O)c2C1` the “activity change, negative = inhibition” value was -17.2%. For `CC1=NN=C(c2ccc(N)cc2)c2cc3c(cc2C1)OCO3`, the Potency was 8.91 µM (active). For `c1ccc2c(N3CCNCC3)cccc2c1`, the “activity change, negative = inhibition” value was -28.1%. `C[N+](C)(C)CCOC(=O)CBr` was tested, and the “activity change, negative = inhibition” value was -0.837%. With `O=c1[nH]c2ccccc2n1C1CCN(CCCC(c2ccc(F)cc2)c2ccc(F)cc2)CC1` the “activity change, negative = inhibition” value was -2.2%. In the case of `Nc1cc2c(ncn2CCOCP(=O)(O)O)c(=O)[nH]1`, the “activity change, negative = inhibition” value is reported as -18%.
